Where “and” joins values, the source holds several entries; their conditions need not be identical. Equal values may be shown once. Results filed as inconclusive are left out. Calls of active or inactive are those of the source. Unless noted, calls follow the shape of the dose curve; as a rule, active = well fitted curve in the direction sought with a large enough effect in the repeat runs; inconclusive = weak or mixed curves; inactive = no such curve, though single readings can be large; an effect the other way counts as inactive or inconclusive.

The results in this text go back to PubChem BioAssay (Tox21).

Experiment [1] is described as follows: qHTS assay to identify small molecule antagonists of the estrogen related receptor (ERR) signaling pathway from Tox21 library - cell viability counter screen (AID 1224834). Also: nearly all actives have a fitted effect of over 30% in size. Also: potency is read from the fitted curve at half-maximal effect. The method in brief:
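Seeded ERR cells were rested 6 h at 37 C/5% CO2 before compounds, positive and negative controls or DMSO were added. Incubation continued for 17.5 h, and viability was then quantified by CellTiter-Fluor fluorescence.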
A general note: In qHTS, concentration-response curves come from the screen itself.

The target in experiment [2] is Luciferin 4-monooxygenase (Photinus pyralis) (UniProt P08659). Briefly: qHTS assay to identify small molecule inhibitors of firefly luciferase (AID 1224835). Also: nearly all actives have a fitted effect of over 25% in size. Also: potency is read from the fitted curve at half-maximal effect. The method in brief:
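Quantitative HTS format; KM concentrations of both substrates. Purified P. pyralis FLuc activity quantified from luminescence images.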

Experiment [3] is described as follows: qHTS RealTime-Glo MT Cell Viability Assay in HEK293 cells - 32 hour (AID 1224868). Also: nearly all actives have a fitted effect of over 50% in size. Also: potency is read from the fitted curve at half-maximal effect. The method in brief: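 HEK293 cells seeded with NanoLuc/prosubstrate reagent, rested 5 h at 37 C, then dosed and kept at 37 C up to 40 h. Nonlytic real-time luminescence from viable cells read at 0, 8, 16, 24, 32 and 40 h.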
Experiment [4] in a line: A CellTox Green Cytotoxicity Assay to monitor cytotoxicity in HepG2 cells - 24 hour (AID 1224878). Also: nearly all actives have a fitted effect of over 45% in size. Also: potency is read from the fitted curve at half-maximal effect. The method in brief:
(§1)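 Measurements at 0, 8, 16, 24, 32 and 40 h of treatment captured CellTox Green fluorescence in HepG2 cells that had been co-plated with reagent and preincubated 5 h at 37 C/5% CO2.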

A short description of experiment [5]: A CellTox Green Cytotoxicity Assay to monitor cytotoxicity in HEK293 cells - 8 hour (AID 1224884). Also: nearly all actives have a fitted effect of over 35% in size. Also: potency is read from the fitted curve at half-maximal effect. The method in brief:
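Tox21 screen in HEK293: membrane-impermeant cyanine dye fluoresces on binding dead-cell DNA; compound pinned 5 h post-seeding, plates held at 37 C, signal read repeatedly through 40 h.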

Experiment [6] can be described thus: qHTS assay to identify small molecule agonists of the sonic hedgehog signaling (Shh) pathway - cell viability counter screen (AID 1259366). Also: nearly all actives have a fitted effect of over 50% in size. Also: potency is read from the fitted curve at half-maximal effect. The method in brief:
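In quantitative high-throughput format, 3T3 Gli1-Luc cells were exposed to compounds for 24hr and multiplexed for viability using CellTiter-Fluor, incubated 1hr at 37C before the fluorescence read.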

Experiment [7] can be described thus: qHTS assay to identify small molecule antagonists of the sonic hedgehog signaling (Shh) pathway - cell viability counter screen (AID 1259367). Also: nearly all actives have a fitted effect of over 55% in size. Also: potency is read from the fitted curve at half-maximal effect. The essentials: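 Conditioned medium drove Shh signaling in 3T3 Gli1-Luc cells exposed to compounds at 37C and 5% CO2. Viability was determined from CellTiter-Fluor fluorescence, with reagent incubated 1 hr after 23 hr of treatment.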

Experiment [8] addresses Estrogen receptor (Homo sapiens) (UniProt P03372). Briefly: qHTS assay to identify small molecule agonists of the estrogen receptor alpha (ER-alpha) signaling pathway in the presence of an antagonist (AID 1259383; calls by dose curve; also: top concentration of the series differs between compounds; nearly all actives have a fitted effect of over 15% in size). The essentials: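 Quantitative HTS confirmation: compounds titrated at 15 concentrations onto estrogen-deprived VM7Luc4E2 cells carrying a four-ERE luciferase construct, with ICI-182,780 present at 10.0nM final. Signal is luminescence after 22hr exposure.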

Experiment [9] can be described thus: qHTS assay to identify small molecule agonists of the TGF-beta/Smad signaling pathway - cell viability counter screen (AID 1346829). Also: top concentration of the series differs between compounds; nearly all actives have a fitted effect of over 45% in size. The essentials:
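SBE-bla HEK 293T cells plated overnight, compound exposure 5 hr at 37 C. Viability read in the same wells by CellTiter-Glo luminescence after 30 min at room temperature, following the beta-lactamase read.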

Experiment [10] deals with Nuclear receptor subfamily 1 group I member 2 (Homo sapiens) (UniProt O75469). Briefly: Human pregnane X receptor (PXR) small molecule agonists, qHTS assay (AID 1346982). Also: nearly all actives have a fitted effect of over 35% in size. Also: potency is read from the fitted curve at half-maximal effect. The essentials:
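Stable HepG2 line reporting PXR-mediated CYP3A4 expression via luciferase. Treatment: 24 hr with compounds in DMSO at 37 C. Detection: ONE-Glo luminescence.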

The target in experiment [11] is Cytochrome P450 2C19 (Homo sapiens) (UniProt P33261). As to the kind of experiment: Cytochrome P450 Family 2 Subfamily C Member 19 (CYP2C19) small molecule antagonists: luciferase reporter qHTS assay (AID 1671197). Also: potency is read from the fitted curve at half-maximal effect; nearly all actives have a fitted effect of over 65% in size. The method in brief: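 P450-Glo CYP2C19 system: enzyme-substrate mix with compound 10 min at room temperature, then NADPH regeneration solution, 1 h at 37C. Proluciferin-to-luciferin conversion detected by luminescence after 20 min with detection reagent; ketoconazole as positive control.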
Cytochrome P450 2C19 (Homo sapiens), sequence (P33261 whole entry, looked up): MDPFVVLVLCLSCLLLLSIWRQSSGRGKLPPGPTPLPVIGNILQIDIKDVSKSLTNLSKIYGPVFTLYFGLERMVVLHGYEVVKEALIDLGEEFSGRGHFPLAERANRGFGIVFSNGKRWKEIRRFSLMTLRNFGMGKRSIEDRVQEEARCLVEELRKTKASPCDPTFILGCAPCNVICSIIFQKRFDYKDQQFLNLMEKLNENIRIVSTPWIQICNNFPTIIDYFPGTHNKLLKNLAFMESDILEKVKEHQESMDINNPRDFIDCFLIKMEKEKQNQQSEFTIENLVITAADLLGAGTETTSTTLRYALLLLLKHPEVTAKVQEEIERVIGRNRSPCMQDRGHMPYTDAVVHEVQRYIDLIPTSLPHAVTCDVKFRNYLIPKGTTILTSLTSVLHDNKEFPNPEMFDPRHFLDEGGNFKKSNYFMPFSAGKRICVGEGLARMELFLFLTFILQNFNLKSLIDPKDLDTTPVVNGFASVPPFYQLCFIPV
On the technique in general: Reporter assays use an easily measured gene product as a stand-in for the process of interest.

For experiment [12], the target named is Cytochrome P450 2C9 (Homo sapiens) (UniProt P11712). Briefly: Cytochrome P450 Family 2 Subfamily C Member 9 (CYP2C9) small molecule antagonists: luciferase reporter qHTS assay (AID 1671198). Also: nearly all actives have a fitted effect of over 50% in size. Also: potency is read from the fitted curve at half-maximal effect. The method in brief: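 CYP2C9 activity was measured with a P450-Glo proluciferin substrate. Enzyme–substrate mix was held with compound for 10 min at room temperature, then NADPH regeneration solution was added for 1 h at 37C. Luciferin product was read as luminescence.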
Cytochrome P450 2C9 (Homo sapiens), sequence (P11712 whole entry, looked up): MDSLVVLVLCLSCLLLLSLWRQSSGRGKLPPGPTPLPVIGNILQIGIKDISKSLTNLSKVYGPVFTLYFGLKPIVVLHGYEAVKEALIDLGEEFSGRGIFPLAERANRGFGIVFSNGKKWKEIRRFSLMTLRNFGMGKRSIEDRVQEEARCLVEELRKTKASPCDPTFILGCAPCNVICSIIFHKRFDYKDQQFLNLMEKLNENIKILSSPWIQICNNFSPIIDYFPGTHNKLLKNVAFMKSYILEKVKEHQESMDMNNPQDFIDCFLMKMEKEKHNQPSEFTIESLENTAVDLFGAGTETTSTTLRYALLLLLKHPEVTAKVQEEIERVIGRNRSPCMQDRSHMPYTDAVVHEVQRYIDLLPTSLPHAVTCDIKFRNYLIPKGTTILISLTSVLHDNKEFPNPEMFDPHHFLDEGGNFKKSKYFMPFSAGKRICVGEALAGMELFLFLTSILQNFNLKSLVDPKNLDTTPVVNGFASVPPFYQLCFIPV

The target in experiment [13] is Retinoic acid receptor RXR-alpha (Homo sapiens) (UniProt P19793). Briefly: qHTS assay to identify small molecule agonists of the RXR signaling pathway (AID 1159527; calls by dose curve; also: nearly all actives have a fitted effect of over 35% in size). The essentials:
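Using 9-cis retinoic acid as the reference agonist, chemicals were tested in HEK 293T cells […] for 16 hr; substrate loading lasted 2 hr at room temperature.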

A short description of experiment [14]: qHTS assay to identify small molecule agonists of the constitutive androstane receptor (CAR) signaling pathway - cell viability counter screen (AID 1224836). Also: nearly all actives have a fitted effect of over 45% in size. Also: potency is read from the fitted curve at half-maximal effect. The method in brief:
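23 h treatment, 37 C, 5% CO2. Cell line: HepG2 stably expressing hCAR with a CYP2B6-2.2kb construct. Co-treatment: PK11195, 0.75 uM final. Read-out: CellTiter-Fluor fluorescence intensity.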

Experiment [15] in a line: qHTS assay to identify small molecule antagonists of the constitutive androstane receptor (CAR) signaling pathway - cell viability counter screen (AID 1224837). Also: nearly all actives have a fitted effect of over 45% in size. Also: potency is read from the fitted curve at half-maximal effect. The method in brief:
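To flag cytotoxic false antagonists, HepG2 hCAR/CYP2B6-2.2kb cells were treated 23 hr with 15-concentration compound series and 50 nM CITCO at 37 C/5% CO2; CellTiter-Fluor fluorescence was the measured end point.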

Experiment [16] in a line: qHTS RealTime-Glo MT Cell Viability Assay in HepG2 cells - 24 hour (AID 1224867). Also: nearly all actives have a fitted effect of over 50% in size. Also: potency is read from the fitted curve at half-maximal effect. The method in brief: (§2)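 HepG2 cells (600/well) were dispensed with RealTime-Glo reagents, incubated 5 h at 37 °C, then treated with compounds in DMSO for up to 40 h. Nonlytic NanoLuc luminescence reflecting viable cells was read at each stated time point.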
Experiment [17] in a line: A CellTox Green Cytotoxicity Assay to monitor cytotoxicity in HepG2 cells - 40 hour (AID 1224879). Also: nearly all actives have a fitted effect of over 40% in size. Also: potency is read from the fitted curve at half-maximal effect. The method in brief: as §1
Experiment [18] can be described thus: qHTS RealTime-Glo MT Cell Viability Assay in HepG2 cells - 16 hour (AID 1224885). Also: nearly all actives have a fitted effect of over 50% in size. Also: potency is read from the fitted curve at half-maximal effect. The essentials:
as §2

Experiment [19] can be described thus: qHTS assay to identify small molecule agonists of the estrogen receptor alpha (ER-alpha) signaling pathway in the presence of an antagonist - cell viability counter screen (AID 1259386).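 Also: series mostly up to about 92 µM; cells exposed to compounds for 22 h at 37 °C before the viability read; nearly all actives have a fitted effect of over 30% in size.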 The method in brief: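 The test measures whether compounds kill ER-alpha reporter cells (VM7Luc4E2) under antagonist co-treatment (ICI-182,780, 10.0nM). Fluorescence from CellTiter-Fluor is read after a 22hr exposure.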

Experiment [20] can be described thus: qHTS assay to identify small molecule antagonists of the TGF-beta/Smad signaling pathway - cell viability counter screen (AID 1346824). Also: nearly all actives have a fitted effect of over 50% in size. The essentials:
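SBE-bla HEK 293T cells were plated overnight at 37 C, then given compounds in DMSO plus TGF-beta1 (added as 0.25 ng/mL solution) for 5 hr. After the bla read, CellTiter-Glo was added to the same wells and luminescence read after 30 min at room temperature.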

Estrogen receptor (Homo sapiens), sequence (P03372 whole entry, looked up): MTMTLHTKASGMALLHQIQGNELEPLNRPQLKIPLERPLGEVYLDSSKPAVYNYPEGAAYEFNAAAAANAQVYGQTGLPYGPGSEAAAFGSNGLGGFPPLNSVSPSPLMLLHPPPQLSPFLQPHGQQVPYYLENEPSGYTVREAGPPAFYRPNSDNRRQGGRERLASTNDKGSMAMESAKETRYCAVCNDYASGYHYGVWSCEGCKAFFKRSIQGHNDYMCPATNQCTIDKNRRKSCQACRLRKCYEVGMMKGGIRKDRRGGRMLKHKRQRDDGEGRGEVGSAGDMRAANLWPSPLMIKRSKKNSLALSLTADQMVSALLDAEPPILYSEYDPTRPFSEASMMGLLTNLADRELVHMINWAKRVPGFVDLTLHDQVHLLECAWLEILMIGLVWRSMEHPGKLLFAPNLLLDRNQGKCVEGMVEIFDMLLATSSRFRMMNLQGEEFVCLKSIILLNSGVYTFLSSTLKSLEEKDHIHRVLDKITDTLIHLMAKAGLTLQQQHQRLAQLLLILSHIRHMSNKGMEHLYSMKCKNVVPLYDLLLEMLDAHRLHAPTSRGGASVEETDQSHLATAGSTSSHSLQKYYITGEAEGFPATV
Retinoic acid receptor RXR-alpha (Homo sapiens), sequence (P19793 whole entry, looked up): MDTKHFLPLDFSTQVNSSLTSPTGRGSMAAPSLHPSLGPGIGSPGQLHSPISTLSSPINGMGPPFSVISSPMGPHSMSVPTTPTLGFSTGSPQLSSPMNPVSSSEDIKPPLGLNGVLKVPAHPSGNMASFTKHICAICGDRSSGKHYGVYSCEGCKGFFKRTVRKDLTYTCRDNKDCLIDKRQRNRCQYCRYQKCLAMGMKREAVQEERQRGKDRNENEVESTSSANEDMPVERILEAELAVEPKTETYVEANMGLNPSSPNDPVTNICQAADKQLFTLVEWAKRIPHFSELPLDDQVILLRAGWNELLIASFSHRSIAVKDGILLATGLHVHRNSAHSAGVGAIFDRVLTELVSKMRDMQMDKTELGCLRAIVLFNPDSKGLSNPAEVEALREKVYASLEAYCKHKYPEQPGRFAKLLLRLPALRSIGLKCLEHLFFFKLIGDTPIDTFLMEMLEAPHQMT
Luciferin 4-monooxygenase (Photinus pyralis), sequence (P08659 whole entry, looked up): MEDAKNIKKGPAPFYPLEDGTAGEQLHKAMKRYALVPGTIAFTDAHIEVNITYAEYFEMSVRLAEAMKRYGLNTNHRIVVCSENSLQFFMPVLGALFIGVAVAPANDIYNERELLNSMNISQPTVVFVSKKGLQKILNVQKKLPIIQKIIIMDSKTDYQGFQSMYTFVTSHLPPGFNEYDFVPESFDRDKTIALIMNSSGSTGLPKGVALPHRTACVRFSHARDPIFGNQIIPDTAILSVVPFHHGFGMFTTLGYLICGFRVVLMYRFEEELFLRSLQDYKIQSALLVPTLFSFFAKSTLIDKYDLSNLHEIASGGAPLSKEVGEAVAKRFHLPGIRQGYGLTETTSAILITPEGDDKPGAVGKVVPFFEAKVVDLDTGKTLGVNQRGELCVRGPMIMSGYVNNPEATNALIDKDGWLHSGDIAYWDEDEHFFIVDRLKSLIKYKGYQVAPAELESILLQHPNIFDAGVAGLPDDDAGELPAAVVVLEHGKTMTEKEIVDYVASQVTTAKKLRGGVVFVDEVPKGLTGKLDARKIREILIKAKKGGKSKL
Nuclear receptor subfamily 1 group I member 2 (Homo sapiens), sequence (O75469 whole entry, looked up): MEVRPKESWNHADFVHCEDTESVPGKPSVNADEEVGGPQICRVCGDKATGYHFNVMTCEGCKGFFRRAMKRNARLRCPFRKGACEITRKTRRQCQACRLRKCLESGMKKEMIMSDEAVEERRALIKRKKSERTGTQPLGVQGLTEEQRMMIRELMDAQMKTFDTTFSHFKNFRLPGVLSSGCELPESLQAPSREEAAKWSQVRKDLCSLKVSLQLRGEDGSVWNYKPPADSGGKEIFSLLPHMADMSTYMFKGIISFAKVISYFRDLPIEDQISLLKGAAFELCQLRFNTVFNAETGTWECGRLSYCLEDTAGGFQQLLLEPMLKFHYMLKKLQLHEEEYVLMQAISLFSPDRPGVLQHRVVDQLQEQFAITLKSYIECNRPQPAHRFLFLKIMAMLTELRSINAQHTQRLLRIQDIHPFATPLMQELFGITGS

In the case of `CC1COC(Cn2cncn2)(c2ccc(Oc3ccc(Cl)cc3)cc2Cl)O1` (stereo unspecified), the Potency in experiment [1] is 27.3 µM (active); in experiment [3], 19.5 µM (active); in experiment [10], 61.1 µM (active); in experiment [11], 0.0502 µM (active); in experiment [12], 1.12 µM (active). For the same compound, the Potency result in [2], in experiment [4], in [5], in [6] and in experiment [7] was “inactive” each time. Besides, the result in [8] and in experiment [9] was inactive.
As to `Cc1c(N)cccc1[N+](=O)[O-]`, in experiment [13], the Potency entry was “inactive”.
On to `O=C1OC(=O)c2c(Cl)c(Cl)c(Cl)c(Cl)c21`, for which the Potency result in experiment [13] was “inactive”.
With `O=[N+]([O-])c1c(Cl)c(Cl)cc(Cl)c1Cl`, the Potency result in experiment [1], in experiment [2], in experiment [14], in [15], in experiment [16] and in experiment [3] was “inactive” in each case. In addition, the Potency result in [18], in experiment [6], in [7], in experiment [19] and in [20] was “inactive” in each case. The results for the Potency in experiment [17] and in experiment [11] were 54.9 µM (active) and 71 µM (active), respectively. Also, the result in experiment [8] and in experiment [9] was inactive.
Turning to `COc1cc(OC)c(OC)cc1C=O`, the Potency result in experiment [1], in experiment [2], in experiment [14], in experiment [15], in experiment [16] and in experiment [3] was “inactive” throughout. The Potency entry in experiment [4], in experiment [17], in [5], in [18], in experiment [19] and in experiment [20] was “inactive” each time. Moreover, the Potency entry in experiment [10] was “inactive”. In addition, the Potency in experiment [7] was 47.1 µM (active); in experiment [11], 38.7 µM (active). Also, the outcome in [8] and in experiment [9] was inactive.
As to `CCC(C)=O`, the Potency entry in [13] is “inactive”.
Turning to `O=C(Nc1ccccc1-c1ccc(Cl)cc1)c1cccnc1Cl`, the Potency result in experiment [14], in [15], in [16], in [18], in [6] and in [7] was “inactive” throughout. Also, the Potency entry in [19] and in experiment [12] was “inactive” in each case. In addition, the Potency is 41.2 µM (active) in experiment [4]; 46.3 µM (active) in experiment [17]; 46.3 µM (active) in [5]; 10.3 µM (active) in experiment [10]; 3.56 µM (active) in experiment [11]. Further, the outcome in experiment [8] was inactive.
For `CN1CSC(=S)N(C)C1`, the Potency in [1] was 6.08 µM (active) and 13.6 µM (active); in experiment [14], 4.83 µM (active) and 15.3 µM (active); in experiment [15], 5.42 µM (active) and 7.67 µM (active); in experiment [16], 17.3 µM (active); in experiment [3], 17.3 µM (active) and 24.5 µM (active); in experiment [4], 10.9 µM (active) and 27.5 µM (active). Besides, the Potency is 12.2 µM (active) and 10.9 µM (active) in experiment [17]; 2.42 µM (active) and 6.09 µM (active) in [6]; 3.05 µM (active) and 13.6 µM (active) in experiment [7]; 5.43 µM (active) in experiment [10]; 35.4 µM (active) and 17.8 µM (active) in [11]; 8.91 µM (active) in [12]. Moreover, the Potency result in [2], in [5], in experiment [18], in experiment [19] and in experiment [20] was “inactive” each time. The outcome in [8] and in experiment [9] was inactive.
Turning to `Brc1cc(Br)cc(Br)c1`, the Potency result in experiment [13] is “inactive”.
Regarding `COc1ccc(C(c2ccc(OC)cc2)C(Cl)(Cl)Cl)cc1`, the Potency entry in experiment [1], in experiment [14], in [15], in [4], in [17] and in experiment [6] was “inactive” in each case. Also, in [20], the Potency result is “inactive”. The Potency in experiment [3] is 48.7 µM (active); in [10] it was 17.1 µM (active); in [11], 0.354 µM (active); in experiment [12] it was 1.82 µM (active). Moreover, the outcome in experiment [8] and in [9] was inactive.
For `O=S(=O)(C(Cl)(Cl)Cl)C(Cl)(Cl)Cl`, the Potency in experiment [1] was 48.6 µM (active); in experiment [2] it was 20 µM (active); in experiment [14], 54.5 µM (active); in [15], 30.6 µM (active); in experiment [16] it was 38.9 µM (active); in experiment [3] it was 9.77 µM (active). For the same compound, the Potency in experiment [4] was 27.5 µM (active); in experiment [17], 19.5 µM (active); in [5], 24.5 µM (active); in experiment [18], 38.9 µM (active); in [6], 9.69 µM (active); in experiment [7], 54.5 µM (active). For the same compound, the Potency in experiment [11] is 25.2 µM (active); in [12], 11.2 µM (active). The outcome in experiment [8] was inactive. In addition, the Potency entry in experiment [19] and in [10] was “inactive” throughout.
